About 79,000 compounds went through this panel and 15% of them were active in at least one assay; those are over-represented in the sample as a whole. Calls of active or inactive are those of the source. Cut-off read from the data, not from the text of the source: active = growth inhibition above about 70%; inactive = the rest.
Experiment: NCI Yeast Anticancer Drug Screen. Data for the bub3 strain (AID 167)
Settings: S. cerevisiae bub3 mutant strain, at 5.0 µM (retest, dose inferred, filed as 0.5), stronger effect = higher value
Procedure, shortened: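 Part of a panel of yeast mutants defective in DNA damage repair or cell cycle regulation. Each strain is grown with compound, and inhibition is calculated relative to solvent-treated cultures.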

| Structure (SMILES) | growth inhibition |
| --- | --- |
| CCCCCCCCCCCCCCCC1=NCCN1C | 48% (inactive) |
| C=CCNC(=O)c1ccccc1C(=O)O | 4% (inactive) |
| O=C(Nc1ccc(Cl)cc1Cl)OC(Cn1cncn1)c1ccc(Cl)cc1Cl (stereo not given) | 72% (active) |
| CC1=C(C)CC2C(=O)C(C(O)CC(C)C)=CC(=O)C2C1 (stereo not given) | -10% (inactive) |
| BrCc1ccccc1C[P+](c1ccccc1)(c1ccccc1)c1ccccc1 | 47% (inactive) |
| Cc1cn(C(C#N)=C(C#N)C#N)c2ccccc12 | -2% (inactive) |
| O=C1OCCCOC(=O)c2cc(ccc2O)OCC#CC#CCOc2ccc(O)c1c2 | 2% (inactive) |
| O=[N+]([O-])c1cc2ccc(O)cc2c2ccccc12 | -3% (inactive) |
| COc1cc2c(oc(=O)c3cc(C)cc(OC)c32)c2c(C3OC(C)C(O)C(C)(O)C3O)ccc(O)c12 (stereo not given) | 83% (active) |
| Oc1c(Cl)cc(Cl)c(Cc2c(Cl)cc(Cl)c(O)c2Cl)c1Cl | 97% (active) |
| N#CI1OC(C(F)(F)F)(C(F)(F)F)c2ccccc21 | 91% (active) |
| c1ccc2c(c1)[nH]c1c[n+]3c(c[n+]12)[nH]c1ccccc13 | -8% (inactive) |
| CC1Cc2cc(O)c(O)cc2-c2cc(O)c(O)cc2CC1C (stereo not given) | -30% (inactive) |
| COc1ccc(C2c3cc4c(cc3OC(C)(O)C2C)OCO4)cc1 (stereo not given) | -2% (inactive) |
| Cc1ccc(C2(O)CC(c3ccc([N+](=O)[O-])o3)=NN2C(=O)COc2ccc(Cl)cc2)cc1 (stereo not given) | 10% (inactive) |
| CCO[Si](CC)(OCC)OCC | -3% (inactive) |
| C/C=C(/CCC1NCCC2c3ccccc3NC12)[Si](C)(C)C (stereo not given) | -3% (inactive) |
| O=C(CBr)N1c2ccccc2Sc2ccc3ccccc3c21 | 74% (active) |
| CC(C)(C)CC(C)(C)N[P+](NC(C)(C)CC(C)(C)C)(NC(C)(C)CC(C)(C)C)NC(C)(C)CC(C)(C)C | 96% (active) |
| COc1ccc(/C=C/c2ccnnc2)c(OC)c1OC | -5% (inactive) |

| Structure (SMILES) | growth inhibition |
| --- | --- |
| O=Cc1cc(-c2ccccc2)n(-c2ccccc2)c1-c1ccccc1 | 0% (inactive) |
| CC(=O)Oc1ccc(/C=C/c2ccncc2)cc1 | -58% (inactive) |
| OC(c1ccccc1)(c1ccccc1)c1ccc[cH-]1.OC(c1ccccc1)(c1ccccc1)c1ccc[cH-]1.[Fe+2] | 3% (inactive) |
| O=C1C=CC(=O)N1c1ccc(Cl)cc1Br | 100% (active) |
| Cc1c(N)nc(C2CC(=O)N2CC(N)C(N)=O)nc1C(=O)NC(C(=O)NC(C)C(O)C(C)C(=O)NC(C(=O)NCCc1nc(-c2nc(C(=O)NCCNCC(C)O)cs2)cs1)C(C)O)C(OC1OC(CO)C(O)C(O)C1OC1OC(CO)C(O)C(OC(N)=O)C1O)c1cnc[nH]1 (stereo not given) | 77% (active) |
| CNC(=S)/N=c1/sc([N+](=O)[O-])c(C)n1C | -4% (inactive) |
| O=c1c2ccccc2ncn1Cc1ccccc1[N+](=O)[O-] | -1% (inactive) |
| Cc1nn(C(=O)c2ccncc2)c(C)c1N=Nc1ccccc1[N+](=O)[O-] | -1% (inactive) |
| CCC[CH2][Ge]([CH2]CCC)([CH2]CCC)[O]C(=O)C(OC(C)=O)c1ccccc1 (stereo not given) | 62% (inactive) |
| Nc1ccc2c(c1)[nH]c(=O)c1cc(Cl)c(Cl)cc12 | -1% (inactive) |
| CCCCCCCCCCCCSC1=C(N)C(=O)c2ccccc2C1=O | -1% (inactive) |
| CCC(C)(C)c1ccc(OCCO)c([N+](=O)[O-])c1 | 19% (inactive) |
| C/C(=N/O)c1cccc(C(F)(F)F)c1 | -66% (inactive) |
| CCCCCCN(S(=O)(=O)c1ccc([N+](=O)[O-])cc1)S(=O)(=O)c1ccc([N+](=O)[O-])cc1 | 32% (inactive) |
| N#CC1=C(N)OC(c2ccccc2)=C(C#N)C1c1ccccc1[N+](=O)[O-] (stereo not given) | -1% (inactive) |
| COC1CCCCC1C(=O)C(C#N)C1CCCCC1C1CCCCC1 (stereo not given) | -3% (inactive) |
| COCCOC1=C(Cl)C(=O)c2c(O)ccc(O)c2C1=O | 100% (active) |
| NC(CSSCC(N)C(=O)Nc1ccc2ccccc2c1)C(=O)Nc1ccc2ccccc2c1 (stereo not given) | 37% (inactive) |
| CSc1c(S(C)=O)c2ccccc2n1C (stereo not given) | 3% (inactive) |
| CCCCCCCCCCCCCCCCNCCCCCCCC(=O)O | 6% (inactive) |

— PubChem BioAssay (NCI)
